Experimental findings from PubChem BioAssay AID1224855 (National Center for Advancing Translational Sciences (NCATS), 2016) are described below.

Records with an inconclusive call do not appear. Active and inactive are the calls of the source. Calls come from the whole dose curve; as a rule, active = well fitted inhibition curve with a large enough effect; inconclusive = small, poorly fitted or top-dose-only effect; inactive = no such curve, though single readings can be large or run the other way.

This assay can be described thus: Confirmation assay for measurement of the activity of small molecule inhibitors on Zika virus induced Caspase-3 activity in human iPSC derived neural progenitor cells (hNPCs). To be noted: hNPC ZIKV-induced caspase-3/7, Caspase-Glo luminescence, 6 h; series mostly up to 46.1 µM; activity, negative = inhibition: at the top concentration. From the text:
National Center for Advancing Translational Sciences [NCATS] Johns Hopkins University School of Medicine Florida State University Assay Overview: Increase in the Caspase-3 activity indicates an activation of apoptosis cell death pathway caused by Zika virus infection in certain types of neuronal cells including human neural progenitor cells (hNPCs), astrocytes, and astrocytoma cell line (SNB-19). This cell-based caspase-3 activity assay measures the increased caspase-3 activity in the human iPSC derived neural progenitor cells (hNPCs) after a 6-hour Zika virus infection with a luminescence readout. A decrease in the luminescence signal in this assay by small molecule treatment indicates an inhibitory effect of that small molecule on the Zika virus induced caspase-3 activity that may correlate with its effect on reduction of Zika virus caused cell death.
Assay Protocol Summary: The medium for hNPCs consists of DMEM/F12, N2 supplement (ThermoFisher, Cat.# 17502048), NEAA (ThermoFisher, Cat. # 11140050), 2 ug/ml heparin, 2 uM cyclopamine, and B27 (ThermoFisher, Cat. # 17504044). A Caspase-Glo 3/7 assay kit (catalog number G8092; Promega, Madison, WI) was used to detect caspase-3 activity induced by Zika virus infection in human cells. The reagent mixture was reconstituted as described in the protocol from the manufacturer. Polystyrene tissue culture treated and PDL coated white plates were obtained from Greiner Bio-One (Monroe, NC). Cells were seeded in 384- or 1536-well assay plates and cultured at 37 C with 5% CO2 for 16 to 20 hours. The typical cell seeding density in the 1536-well plate assay is 350 cells/well in 3 ul medium for hNPCs in tissue culture treated plates. Compounds were added to cells and incubated for one hour before addition of ZIKV solution to cells (2 FFU/cell). After incubation at 37 C with 5% CO2 for 6 hours, the reagent mixture of Caspase-Glo 3/7 assay kit was added to each well, followed by incubation at room temperature for 30 minutes. The luminescence intensity of the assay plates was measured using a ViewLux plate reader (PerkinElmer). Data were normalized by using the cell-containing wells without ZIKV as a negative control (0% induction of caspase 3/7 activity) and wells containing ZIKV infected cells (Caspase-3 activity induced) as a positive control (100% induction of caspase 3 activity). The percentage inhibitions of the increased Caspase-3 activity by small molecule inhibitors were then calculated.
As to `O=c1c(-c2ccc(O)cc2)coc2cc(O)ccc12`, the Potency is 13.8 µM (active).
Still for that read-out and setting: then `CC(C)c1ccc2oc3nc(N)c(C(=O)O)cc3c(=O)c2c1`, with 1.73 µM (active).
In the case of `CC[C@@]1(O)C[C@H](O[C@H]2C[C@H](N(C)C)[C@H](O[C@H]3C[C@H](O)[C@H](O[C@H]4CCC(=O)[C@H](C)O4)[C@H](C)O3)[C@H](C)O2)c2c(cc3c(c2O)C(=O)c2c(O)cccc2C3=O)[C@@H]1C(=O)OC`, the “activity, negative = inhibition” value was 65.4% (inactive).
Take `CC(C)Oc1ccc2c(=O)c(-c3ccccc3)coc2c1`: the Potency was 6.15 µM (active).
On the same count and under the same terms, then `COc1cccc(-c2ccc(NC(=O)C3=C(C(=O)O)CCC3)c(F)c2)c1`, with 2.45 µM (active).
As for `C[C@@H]1CCN(C(=O)CC#N)C[C@H]1N(C)c1ncnc2[nH]ccc12`, the “activity, negative = inhibition” value is -11.3% (inactive).
On the same count and under the same terms, the value for `O[C@@H](COc1cccc2ncccc12)CN1CCN(C2c3ccccc3[C@@H]3[C@H](c4ccccc42)C3(F)F)CC1` (stereo not given in full) was 39.1% (inactive).
Same read-out and setting: the value for `NC1CCC(Nc2nc(Nc3ccc(C(=O)N4CCCCC4)cc3)c3ncn(-c4cccc(F)c4)c3n2)CC1` (stereo not given) was 150% (inactive).
As to `O=C1NC(=O)C(=Cc2ccc(-c3ccc(F)cc3)o2)S1`, the Potency is 9.75 µM (active).
`C[C@@H](N)c1ccc(C(=O)Nc2ccnc3[nH]ccc23)cc1`: the “activity, negative = inhibition” value is 2.76% (inactive).
As to `Cc1cccc(/C=C/c2ccccc2)n1`, the Potency is 8.69 µM (active).
Regarding `CC(O)=C(C#N)C(=O)Nc1ccc(C(F)(F)F)cc1`, the Potency was 0.774 µM (active).
Turning to `N#C/C(=C\c1ccc(O)c(O)c1)C(=O)Nc1ccccc1`, the Potency is 15.5 µM (active).
On the same count and under the same terms, then `COCCn1c2c([n+](Cc3cnccn3)c1C)C(=O)c1ccccc1C2=O`, with 6.15 µM (active).
`CNC1[C@H](O)C(O[C@@H]2C(O)C(O[C@H]3O[C@H]([C@@H](C)NC)CC[C@H]3N)[C@@H](N)C[C@H]2N)OC[C@]1(C)O` (stereo not given in full): the “activity, negative = inhibition” value was 3.84% (inactive).
Turning to `COc1cc(NC(C)CCCN)c2ncccc2c1` (stereo not given), the “activity, negative = inhibition” value is 18.4% (inactive).
On to `O=c1oc2cc(O)ccc2s1`, for which the “activity, negative = inhibition” value is 8.59% (inactive).
Same read-out and setting: then `Nc1ncnc2c1ncn2[C@@H]1O[C@@H](CO)[C@H](O)[C@H]1O`, with 2.2% [at 23.8 µM] (inactive).
Consider `COc1ccc(-c2coc3cc(O)ccc3c2=O)cc1`, for which the Potency is 8.69 µM (active).
Same read-out and setting: then `O=C(Nc1ccc(OC(F)(F)F)cc1)c1sccc1NCc1ccnc2ccccc12`, with 6.15 µM (active).
On the same count and under the same terms, the value for `Cc1cccc(C#Cc2ccccc2)n1` was 3.46 µM (active).
Turning to `CC(=C(CCOC(=O)C(C)C)SSC(CCOC(=O)C(C)C)=C(C)N(C=O)Cc1cnc(C)nc1N)N(C=O)Cc1cnc(C)nc1N`, the “activity, negative = inhibition” value is -2.44% (inactive).
Turning to `COc1ccc(NC(=O)/C=C/c2ccc(Cl)cc2)cc1`, the Potency was 2.45 µM (active).
Take `CC(=NNC(=S)N1CCC1)c1ccccn1`: the “activity, negative = inhibition” value was -10.5% (inactive).
The same measure, in the same setting: the value for `CCN1/C(=C/C=C/c2sc3ccccc3[n+]2CC)Sc2ccccc21` was 77.5% [at 23.8 µM] (inactive); that for `CN1CC(=O)N2C(Cc3c([nH]c4ccccc34)[C@H]2c2ccc3c(c2)OCO3)C1=O` (stereo not given in full) was 6.79% (inactive); that for `CC=CC[C@@H](C)C(=O)[C@H]1C(=O)N[C@@H](C(C)C)C(=O)N(C)CC(=O)N(C)[C@@H](CC(C)C)C(=O)N[C@@H](C(C)C)C(=O)N(C)[C@@H](CC(C)C)C(=O)N[C@@H](C)C(=O)N[C@H](C)C(=O)N(C)[C@@H](CC(C)C)C(=O)N(C)[C@@H](CC(C)C)C(=O)N(C)[C@@H](C(C)C)C(=O)N1C` was 33.5% (inactive).
`O=C1c2ccccc2-[n+]2ccc3c([nH]c4ccccc43)c21`: the Potency is 9.75 µM (active).
For `CC(=O)Nc1ccc([C@H](C)C(=O)Nc2ncc(C(C)C)s2)cc1`, the Potency was 17.3 µM (active).
For the compound `CC(=O)OC(C)OC(=O)C(C)c1ccc(-c2ccccc2)c(F)c1` (stereo not given), the “activity, negative = inhibition” value is -22.6% (inactive).
The same measure, in the same setting: then `O=S(=O)(O)CCSSCCS(=O)(=O)O`, with 18.3% (inactive).
On to `O=C(O)[C@@H](c1ccc(OCc2ccc3ccccc3n2)cc1)C1CCCC1`, for which the Potency is 6.9 µM (active).
The same measure, in the same setting: then `c1ccc2[nH]c(-c3cscn3)nc2c1`, with 9.75 µM (active); and `COc1ccc(-c2cc(=O)c3c(O)cc(O)cc3o2)cc1O`, with 9.75 µM (active).
For the compound `CC(C)(C)OC(=O)CN(Cc1ccc(Cl)cc1)Cc1ccc([N+](=O)[O-])s1`, the “activity, negative = inhibition” value is 38.9% [at 88.3 µM] (inactive).
With `CC(=Cc1ccccc1)C=C1SC(=S)N(CC(=O)O)C1=O`, the Potency was 15.5 µM (active).
For the compound `Nc1ccc(N=Nc2ccccc2)c(N)n1`, the Potency is 15.5 µM (active).
Consider `CCCCCCCC/C=C/C(=O)O`, for which the “activity, negative = inhibition” value is -27% (inactive).
Turning to `CC(C(=O)O)c1ccc(C(=O)c2ccccc2)s1` (stereo not given), the Potency is 6.9 µM (active).
On the same count and under the same terms, the value for `Cc1ccc(O)c(N=Nc2ccccc2)n1` was 1.23 µM (active).
